Hits are enriched below; roughly 4.6% of the tested compounds scored in any of these assays.
UCHL1 block = inhibitors of human UCHL1 deubiquitinase. purified UCHL1, Ub-rhodamine cleavage fluorescence. inhibition, % at 20 µM. 0.2% of 47,000 active
USP7 block = inhibitors of human USP7 deubiquitinase; Ubiquitin carboxyl-terminal hydrolase 7 (Homo sapiens), Q93009; purified USP7, Ub-rhodamine cleavage fluorescence; inhibition, % at 20 µM; 0.3% of 47,000 active; AID 1645854, 2021
USP10 block = inhibitors of human USP10 deubiquitinase; Ubiquitin carboxyl-terminal hydrolase 10 (Homo sapiens), Q14694; purified USP10, Ub-rhodamine fluorescence, 60 min; 1.1% of 47,000 active; AID 1645856, 2021; inhibition, % at 20 µM
USP8 inh = inhibitors of human USP8 deubiquitinase; purified USP8, Ub-rhodamine cleavage fluorescence, 30 min; Ubiquitin carboxyl-terminal hydrolase 8 (Homo sapiens), P40818; 4.2% of 47,000 active; inhibition, % at 20 µM
An asterisk follows results filed as active. Rule as the data show it: active = inhibition above about 30%; inactive = the rest.

SMILES | UCHL1 block | USP7 block | USP10 block | USP8 inh
O=C(Nc1cc(Cl)ccc1NCc1ccccc1)c1cc(=O)[nH]c2ccccc12 | -2 | 0 | -3 | 44*
O=C(Oc1ccccc1Br)c1ccc(Cl)c(S(=O)(=O)N2CCCCC2)c1 | 3 | 5 | 9 | 31*
COc1ccc(-c2nc(CNC(=O)c3ccccc3C)cs2)cc1 | 0 | 57* | 0 | -5
CCOc1nccnc1N1CCC(NS(=O)(=O)C2CC2)C1 (configuration not stated) | -2 | 0 | 1 | -1
O=C(Nc1ccc(Cl)cc1F)C1CC(=O)N(CCc2ccccc2)C1 (configuration not stated) | -3 | -18 | -1 | 2
CC1=C(C)C(N(c2ccccc2)c2ccccc2)N(CCC(C)C)C1=O (configuration not stated) | 10 | -8 | 9 | 95*
O=C(CN1C(=O)c2cccc3cccc1c23)NCCSCc1ccc(Cl)c(Cl)c1 | -4 | 1 | 40* | 53*
CCOC(=O)c1ccccc1NC(=O)C(=O)CC(=O)c1ccc(OC)cc1 | -2 | 0 | 3 | 78*
O=C(CSc1ncccc1C(=O)Nc1ccnn1Cc1cccnc1)Nc1ccc2c(c1)OCO2 | -4 | -7 | -7 | 45*
O=C(CSc1nc2cc(C(F)(F)F)ccc2s1)NCC(=O)c1ccccc1 | 21 | 59* | 45* | 32*
O=C(Cc1cccnc1)N[C@@H]1CC[C@@H](Oc2ccccc2)[C@@H](O)[C@@H]1O | 5 | 6 | 3 | 73*
COc1cccc2c1OC(C)(C)[C@H]1CC3(CCN(C(=O)COc4cccnc4)CC3)CO[C@H]21 | -31 | -31 | -2 | 67*
NC(=O)c1c(NC(=O)CSc2ncn[nH]2)sc2c1CCC2 | -5 | -60 | -2 | -21
CCNC(=O)N1CCc2c(cccc2-n2nnc(C(=O)N(C)Cc3ccco3)c2C)C1 | -2 | -7 | -8 | 37*
O=C(CC1CC1)N1CCC(c2cc(=O)n3[nH]ccc3n2)CC1 | 0 | -7 | 1 | 1
Cc1c(NC(=O)Cc2cccs2)cccc1-n1cnnn1 | 0 | 2 | -3 | 51*
COC(=O)c1nn(-c2ccc(Cl)cc2)c(=O)cc1Sc1ccc(C)cc1 | 2 | -9 | 5 | 53*
O=C(CCCc1nnc2c(=O)n(-c3cccc(F)c3)ccn12)NCCc1ccccc1 | -3 | 3 | -5 | -2
O=C(NCc1cccc(F)c1)c1ccc2c(c1)NC(=O)C1CCCN21 (configuration not stated) | -13 | -10 | -8 | 67*
COc1ccc(-n2nnc(C(=O)Nc3ccc(F)cc3)c2C)cc1 | 6 | 5 | 6 | 2
CCCN(CC(=O)Nc1ccccc1C)CC(=O)Nc1cccc2ccccc12 | 6 | 3 | 6 | 13
Cc1c(C(=O)Oc2ccc(C#N)cc2)sc2ncn(Cc3cccc(F)c3)c(=O)c12 | -1 | -1 | 1 | 4
O=C(CN1C(=O)CSc2cccn2-c2ccccc21)NCc1ccccc1F | 3 | 3 | 0 | 9
CC1=NS(=O)(=O)N(C)C=C1C(=O)OCc1ccc(F)cc1 | -87 | -84 | -8 | -123
O=C(COC(=O)C(Cc1ccccc1)NC(=O)c1ccccc1)NCc1ccccc1Cl (configuration not stated) | 6 | 3 | 8 | 3
SMILES | UCHL1 block | USP7 block | USP10 block | USP8 inh
Cc1cnnn1-c1ccc(C(=O)Nc2ccc(Cl)cc2Cl)cc1 | 3 | 6 | 7 | 59*
O=C(NCc1ccco1)c1cccnc1-c1nc2ccccc2s1 | 6 | -10 | 0 | 33*
Cc1nn(-c2cccc(C(F)(F)F)c2)c2c1C(c1ccccc1)N1C=C(Cl)C=C(Cl)C1=N2 (configuration not stated) | -1 | 3 | 0 | -106
Cc1nn(-c2ccc(F)cc2)c(Cl)c1C(=O)NC1CCCc2ccccc21 (configuration not stated) | 2 | 10 | -1 | -7
Cc1c(C)n(-c2ccc(Br)cn2)c2ncn(Cc3ccccc3)c(=N)c12 | -8 | -21 | -7 | 44*
COC(=O)c1cc2c(ccn2-c2ccc(F)cc2)n1C | 6 | -13 | 3 | 36*
O=C(Nc1ccccc1)c1cc(-c2ccncc2)n[nH]1 | 3 | 4 | 3 | 2
CC1=CN2C(=N)/C(=C/c3cn(Cc4ccc(Cl)cc4)c4ccccc34)C(=O)N=C2S1 | -38 | -137 | -9 | -97
O=C(COc1ccccc1)N1CCCC(c2[nH]nc3nccnc23)C1 (configuration not stated) | -2 | -1 | 1 | 0
COc1ccc(CC(=O)Nc2cc(-c3cn4cccnc4n3)ccc2C)cc1 | -3 | -5 | -8 | 16
Cc1ccc(C(=O)Nc2c(-c3ccc4c(c3)OCO4)c(=O)c3ccccc3n2C)cc1 | 10 | -2 | 24 | 41*
Cc1cccc2c1N(CC(=O)NC(C)c1ccccc1)C(=O)C1CCCN1C2=O (configuration not stated) | -3 | -1 | -2 | 1
CCc1ccc(NC(=O)CSc2ccc(N3CCC(C(=O)NC4CC4)CC3)nn2)cc1 | 5 | 10 | 10 | 81*
COc1ccc2c(c1)C[C@@H](c1cccnc1)N[C@H]2c1ccccn1 | 2 | 0 | -4 | -10
Cc1nc(CC(=O)Nc2cc(F)cc(F)c2)sc1C(=O)NC1CC1 | 5 | -5 | -3 | 61*
Cc1ccc(-c2cc(C(F)F)n3ncc(C(=O)Nc4ccc(Cl)cc4)c3n2)cc1 | -1 | 3 | -1 | 7
NS(=O)(=O)c1ccc(CCNC(=O)Cc2cc(-c3ccc(F)cc3)on2)cc1 | 0 | 0 | -3 | 48*
Cc1cc(C)c(C(=O)CC2(O)C(=O)N(Cc3cccc4ccccc34)c3ccccc32)cc1C (configuration not stated) | 12 | 12 | 8 | 18
Cc1ccc([N+](=O)[O-])cc1S(=O)(=O)Nc1cc2sc(=O)oc2c2ccccc12 | 28 | -27 | 37* | 89*
COC(=O)c1cc2c(ccn2-c2ccc(F)cc2)n1CC(=O)N(C1CCCCC1)C1CCCCC1 | 0 | 8 | -5 | 17
COc1ccc(S(=O)(=O)Nc2ccc(S(=O)(=O)Nc3ccccc3C)cc2)cc1OC | -2 | 1 | 2 | 3
O=C(Nc1ccc2ccccc2c1)C(=O)C1C(=O)Nc2ccccc21 (configuration not stated) | 2 | 3 | 7 | 62*
COc1ccccc1CNC(=O)CCCCn1c(=O)c2ccccc2n(Cc2ccc(C)cc2)c1=O | 0 | 9 | 35* | 29
NC(=O)COC(=O)c1c2c(nc3ccccc13)/C(=C/c1ccc(F)cc1)CCC2 | 5 | -16 | 6 | -16
COc1cccc(CC(=O)Nc2cnc(-c3ccc(Cl)cc3)nc2)c1 | 3 | 7 | 6 | 79*
COc1ccc(OC)c(C(C(=O)NC2CCCCC2)N(C(=O)c2ccc3c(c2)OCCO3)c2ccc(C)cc2)c1 (configuration not stated) | 11 | 8 | 8 | 33*
COc1ccccc1CNC(=O)Nc1cccc2ccccc12 | 0 | 1 | 5 | 71*
